A number with no mark means an inactive call. Calls of active or inactive are those of the source.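 The calls were made as follows, unless noted: active = inhibition above 50%; inactive = the rest.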
Assay: antimalarial activity against Dd2 strain (AID 2302;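 active = growth inhibition above 50% at the single 2 µM test dose, taken to imply half-maximal potency below 2 µM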;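 also: 0% = DMSO untreated growth and 100% = chloroquine plus artemisinin killed control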)
Settings: P. falciparum Dd2 in RBCs, LDH growth readout, 72 h; at 2 µM; hits give high values

| SMILES | growth inhibition |
| --- | --- |
| Clc1ccc(Nc2nc(Nc3ccc(Cl)c(Cl)c3)nc(Sc3nc4ccccc4[nH]3)n2)cc1Cl | 100% (active) |
| CCc1c(C)c2ccc3c(c2oc1=O)CN(CCc1ccc(F)cc1)CO3 | 85% (active) |
| c1cc(CN2CCc3ccccc3CC2)cc(-c2c[nH]c3nc(NC4CCCC4)ncc23)c1 | 49% |
| C[C@H](N[C@H]1CCCc2c1[nH]c1ccc(Br)cc21)c1ccccc1 | 95% (active) |
| CCCCc1cc(NCc2ccncc2)nc(Nc2ccccc2)n1 | 4% |
| CCC1CN(S(=O)(=O)c2ccc3c(c2)NC(=O)CC(=O)N3)c2cc(Cl)ccc2O1 (stereo not drawn) | 65% (active) |
| Cc1cccc(Nc2nccc(NCC(O)c3ccc(C(F)(F)F)cc3)n2)c1 (stereo not drawn) | 54% (active) |
| CCCCCc1cnc2nc(N)nc(N)c2c1 | 6% |
| CCCCCCCN1CC[C@@H](CCCc2ccnc3ccc(OCCC4CCNCC4)cc23)[C@@H](CC)C1 | 100% (active) |
| CCOCCCn1c(=N)c(C(=O)NC(C)c2ccccc2)cc2c(=O)n3cccc(C)c3nc21 (stereo not drawn) | 31% |
| O=S(=O)(NCCN1CCCC1)c1ccc(-c2ccc(CNCc3ccc(F)cc3)cc2)cc1 | 44% |
| CCN(CC)c1ccc(-c2nc3ncc(Cl)cc3[nH]2)cc1 | 85% (active) |
| CC(C)(C)c1ccc(CN2CCC(CNC(=O)c3cc(-c4ccccc4F)cs3)C2)cc1 (stereo not drawn) | 98% (active) |
| COc1ccc2nccc([C@@H](O)CN3CCC(NC(=O)C(c4ccsc4)N4CCN(c5ccccc5OC)CC4)CC3)c2c1 (stereo partly drawn) | 50% (active) |
| CC(CN(C)C)C(=O)Nc1cccc(-c2ccc(-c3nc4ccccc4[nH]3)cc2)c1 (stereo not drawn) | 25% |
| CC(C)(C)CNc1noc(-c2sccc2Br)n1 | 71% (active) |
| Cc1ccc2c(Cl)c(C(=O)N3CC(C)OC(C)C3)sc2c1 (stereo not drawn) | 98% (active) |
| O=C(O[C@@H]1CN[C@H](C#Cc2cc3ncnc(Nc4ccc5c(cnn5Cc5cccc(F)c5)c4)c3s2)C1)N1CCCC1 | 56% (active) |
| COc1ccc2c(c1)Sc1ccccc1C(N1CCN(CCO)CC1)C2 (stereo not drawn) | 4% |
| CC(=O)N[C@@H]1c2cc(C(C)=O)ccc2OC(C)(C)[C@@H]1O | 3% |

| SMILES | growth inhibition |
| --- | --- |
| O=C(/C=C/c1ccc(Cl)cc1Cl)N1CCC(CCN2CCC(c3c[nH]c4ccccc34)CC2)CC1 | 37% |
| COC(=O)c1cccc(CNCc2cccc(-c3ccc(-c4nc5c(C)cccc5[nH]4)s3)c2)c1 | 65% (active) |
| CS(=O)(=O)n1c(CN2CCN(c3ncc(C(F)(F)F)cc3Cl)CC2)nc2ccccc21 | 59% (active) |
| Cc1ccc(Nc2nc3cc(N(C)c4ccnc(Nc5cccc(CS(C)(=O)=O)c5)n4)ccc3o2)cc1 | 16% |
| O=C(Nc1ccc2c(c1)CCN(C1CCC1)CC2)c1cn(-c2ccccc2)nc1-c1ccccc1 | 10% |
| COc1ccc(C2c3cc(OC)c(OC)cc3C(=NO)C2C)cc1OC (stereo not drawn) | 6% |
| CN(C)CCC1CCN(CCS(=O)(=O)c2cccc(Nc3ncc(-c4cccc(F)c4)cn3)c2)CC1 | 12% |
| COc1ccc2ncc(F)c(CCN3CCC(NCc4cc5c(cn4)OCCS5)CC3)c2c1 | 40% |
| CC(C)c1ccc(OCC(O)CN(CCN2CCOCC2)C(=O)Nc2ccc(Br)cc2)cc1 (stereo not drawn) | 44% |
| COc1ccccc1N1CCN(C(C(=O)NCc2ccc3c(c2)OCO3)c2ccc3c(c2)OCCCO3)CC1 (stereo not drawn) | 13% |
| COc1ccc2nccc([C@@H](O)CN3CCC(NC(=O)C(c4cc5ccccc5s4)N4CCN(c5ccccc5OC)CC4)CC3)c2c1 (stereo partly drawn) | 88% (active) |
| O=C(NCCCCCN1CCC(c2ccc(O)cc2)CC1)c1ccc(-c2ccccc2)cc1 | -7% |
| CCc1cccc2sc(N3CCN(C(=O)c4ccc([N+](=O)[O-])o4)CC3)nc12 | 94% (active) |
| Cc1nc2nc(N)nc(N)c2c(C)c1Cc1ccccc1 | 0% |
| CC(C(=O)OCCOCn1cnc2c(=O)[nH]c(N)nc21)N(C)C(=O)OC(C)(C)C (stereo not drawn) | -1% |
| CCc1c(CCNCCCCCCNC(C)(C)Cc2ccc3c(c2CC)OCO3)ccc(OC)c1OC | 50% (active) |
| COc1ccc(OCCCN2CCCCC2)cc1S(=O)(=O)c1ccc(OCc2ccc(C(F)(F)F)cc2)cc1 | 8% |
| CC1(C)N=C(N)N=C(N)N1c1cccc(I)c1 | 85% (active) |
| CCCCN1CCN(CCCNc2c3ccccc3nc3ccccc23)CC1 | 70% (active) |

Assay: human hepatoma cell viability loss – ATP luminescence, cytotoxicity control for P. falciparum antimalarial project, primary screen (AID 2303);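 also: 0% = DMSO wells and 100% = digitonin-killed cells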
Settings: HepG2 viability, 24-48 h, at 10 µM, hits give high values

| SMILES | inhibition |
| --- | --- |
| Clc1ccc(Nc2nc(Nc3ccc(Cl)c(Cl)c3)nc(Sc3nc4ccccc4[nH]3)n2)cc1Cl | 10% |
| CCc1c(C)c2ccc3c(c2oc1=O)CN(CCc1ccc(F)cc1)CO3 | 0% |
| c1cc(CN2CCc3ccccc3CC2)cc(-c2c[nH]c3nc(NC4CCCC4)ncc23)c1 | 31% |
| C[C@H](N[C@H]1CCCc2c1[nH]c1ccc(Br)cc21)c1ccccc1 | 58% (active) |
| CCCCc1cc(NCc2ccncc2)nc(Nc2ccccc2)n1 | -5% |
| CCC1CN(S(=O)(=O)c2ccc3c(c2)NC(=O)CC(=O)N3)c2cc(Cl)ccc2O1 (stereo not drawn) | -9% |
| Cc1cccc(Nc2nccc(NCC(O)c3ccc(C(F)(F)F)cc3)n2)c1 (stereo not drawn) | 11% |
| CCCCCc1cnc2nc(N)nc(N)c2c1 | 72% (active) |
| CCCCCCCN1CC[C@@H](CCCc2ccnc3ccc(OCCC4CCNCC4)cc23)[C@@H](CC)C1 | 94% (active) |
| CCOCCCn1c(=N)c(C(=O)NC(C)c2ccccc2)cc2c(=O)n3cccc(C)c3nc21 (stereo not drawn) | 24% |
| O=S(=O)(NCCN1CCCC1)c1ccc(-c2ccc(CNCc3ccc(F)cc3)cc2)cc1 | 42% |
| CCN(CC)c1ccc(-c2nc3ncc(Cl)cc3[nH]2)cc1 | 16% |
| CC(C)(C)c1ccc(CN2CCC(CNC(=O)c3cc(-c4ccccc4F)cs3)C2)cc1 (stereo not drawn) | 46% |
| COc1ccc2nccc([C@@H](O)CN3CCC(NC(=O)C(c4ccsc4)N4CCN(c5ccccc5OC)CC4)CC3)c2c1 (stereo partly drawn) | 11% |
| CC(CN(C)C)C(=O)Nc1cccc(-c2ccc(-c3nc4ccccc4[nH]3)cc2)c1 (stereo not drawn) | 1% |
| CC(C)(C)CNc1noc(-c2sccc2Br)n1 | 4% |
| Cc1ccc2c(Cl)c(C(=O)N3CC(C)OC(C)C3)sc2c1 (stereo not drawn) | 4% |
| O=C(O[C@@H]1CN[C@H](C#Cc2cc3ncnc(Nc4ccc5c(cnn5Cc5cccc(F)c5)c4)c3s2)C1)N1CCCC1 | 9% |
| COc1ccc2c(c1)Sc1ccccc1C(N1CCN(CCO)CC1)C2 (stereo not drawn) | 11% |
| CC(=O)N[C@@H]1c2cc(C(C)=O)ccc2OC(C)(C)[C@@H]1O | 15% |

| SMILES | inhibition |
| --- | --- |
| O=C(/C=C/c1ccc(Cl)cc1Cl)N1CCC(CCN2CCC(c3c[nH]c4ccccc34)CC2)CC1 | 94% (active) |
| COC(=O)c1cccc(CNCc2cccc(-c3ccc(-c4nc5c(C)cccc5[nH]4)s3)c2)c1 | -4% |
| CS(=O)(=O)n1c(CN2CCN(c3ncc(C(F)(F)F)cc3Cl)CC2)nc2ccccc21 | -2% |
| Cc1ccc(Nc2nc3cc(N(C)c4ccnc(Nc5cccc(CS(C)(=O)=O)c5)n4)ccc3o2)cc1 | -19% |
| O=C(Nc1ccc2c(c1)CCN(C1CCC1)CC2)c1cn(-c2ccccc2)nc1-c1ccccc1 | 38% |
| COc1ccc(C2c3cc(OC)c(OC)cc3C(=NO)C2C)cc1OC (stereo not drawn) | 20% |
| CN(C)CCC1CCN(CCS(=O)(=O)c2cccc(Nc3ncc(-c4cccc(F)c4)cn3)c2)CC1 | 59% (active) |
| COc1ccc2ncc(F)c(CCN3CCC(NCc4cc5c(cn4)OCCS5)CC3)c2c1 | 4% |
| CC(C)c1ccc(OCC(O)CN(CCN2CCOCC2)C(=O)Nc2ccc(Br)cc2)cc1 (stereo not drawn) | 6% |
| COc1ccccc1N1CCN(C(C(=O)NCc2ccc3c(c2)OCO3)c2ccc3c(c2)OCCCO3)CC1 (stereo not drawn) | 15% |
| COc1ccc2nccc([C@@H](O)CN3CCC(NC(=O)C(c4cc5ccccc5s4)N4CCN(c5ccccc5OC)CC4)CC3)c2c1 (stereo partly drawn) | 21% |
| O=C(NCCCCCN1CCC(c2ccc(O)cc2)CC1)c1ccc(-c2ccccc2)cc1 | 28% |
| CCc1cccc2sc(N3CCN(C(=O)c4ccc([N+](=O)[O-])o4)CC3)nc12 | 2% |
| Cc1nc2nc(N)nc(N)c2c(C)c1Cc1ccccc1 | 62% (active) |
| CC(C(=O)OCCOCn1cnc2c(=O)[nH]c(N)nc21)N(C)C(=O)OC(C)(C)C (stereo not drawn) | 28% |
| CCc1c(CCNCCCCCCNC(C)(C)Cc2ccc3c(c2CC)OCO3)ccc(OC)c1OC | 100% (active) |
| COc1ccc(OCCCN2CCCCC2)cc1S(=O)(=O)c1ccc(OCc2ccc(C(F)(F)F)cc2)cc1 | 52% (active) |
| CC1(C)N=C(N)N=C(N)N1c1cccc(I)c1 | 68% (active) |
| CCCCN1CCN(CCCNc2c3ccccc3nc3ccccc23)CC1 | 26% |

From PubChem BioAssay
